The text below walks through data of PubChem BioAssay AID463173 (ICCB-Longwood Screening Facility, Harvard Medical School, 2010).

SMILES strings stand for the structures. Hit rate of the full screen: of about 52,000 compounds, about 1,700 (3.3%) were called active. This is one part of a sample in which actives are shown more often than they occur. Values without a mark were called inactive. No stated cut-off is given here; in the data, active means survival mostly below about 52% (no sharp cut-off); inactive means mostly above about 56%.

This assay has as its system Wild type. Nature of the assay: S. aureus survival, RN4220 and DeltatarO strains – OD600, teichoic acid synthesis inhibitors, primary screen (AID 463173). Particulars: S. aureus RN4220 wild type/DeltatarO growth, OD600, 18 h, hits give low values, screened at 18.75 µg/mL (by protocol).
Consider `COc1ccc(NC(=S)N(Cc2ccco2)Cc2cc3cc(C)c(C)cc3[nH]c2=O)cc1`, for which the survival was 103%.

Consider `CN(C(=O)CSc1nc2ccc(NC(=O)c3cccs3)cc2s1)c1ccccc1`, for which the survival is 77%. In the case of `CCCN1C(=O)c2[nH]nc(-c3ccccc3O)c2C1c1cccc(OCc2ccccc2)c1` (stereo unspecified) it was 42%.

As to `CCCCOc1ccc(CNC(=O)c2ccc3c(c2)N(C)C(=O)C2CCCCN32)cc1` (stereo unspecified), the survival is 88%.

For the compound `COc1ccc(C2=C(C)C(N3CCC(C(=O)NCc4ccco4)CC3)=NS2(=O)=O)cc1`, the survival is 56%. In the case of `CCOc1cc(-c2nc(-c3ccc(-c4ccccc4)nc3OCC)no2)cc(OCC)c1OCC` it was 60%. For the compound `COc1ccccc1OC(C)C(=O)N1CCC(c2nc3ccccc3s2)CC1` (stereo unspecified), the survival was -2% (active). The value for `COc1ccc(OC)c(CCNC(=O)c2cc3cccc4c3n2CCS4)c1` was 71%. In the case of `O=C(NCC(c1cccnc1)N1CCc2ccccc2C1)C(=O)Nc1cccc(Cl)c1` (stereo unspecified) it was 47%; in that of `Cc1cc(C)n(C(=O)CNc2ccccc2Cl)n1`, 103%; in that of `Cc1ccc(-c2nc(S(=O)(=O)c3ccc(C)cc3)c(N3CCCCC3)o2)cc1`, 0% (active). `COc1ccccc1NC(=O)c1oc2ccccc2c1NC(=O)c1c(F)cccc1F`: the survival was 60%. The value for `CC(C)CCNC(=O)Nc1ccc2c(c1)N(C)C(=O)c1ccccc1S2` was 135%; that for `O=C(NCC12CC3CC(CC(C3)C1)C2)c1cc2nc(-c3ccccc3)cc(C(F)(F)F)n2n1` was -12% (active); that for `O=C(Nc1cccc(C(F)(F)F)c1)N1CC2CCCN2c2ccccc21` (stereo unspecified) was 55%. `COc1ccc(NC(=O)c2c(NCc3cccc(OC)c3)sc3c2CCC3)cc1`: the survival was 65%. In the case of `Cc1cccc(CNC(=O)Cn2ccc3cc(S(=O)(=O)N4CCCCCC4)ccc32)c1`, the survival was -6% (active).

As for `COc1ccc(CN(CCC(c2ccc3c(c2)OCO3)c2ccccc2OC)C(C)=O)cc1` (stereo unspecified), the survival is 8% (active). In the case of `CCn1ccc2c(OCC(=O)Nc3ccccc3C)cccc2c1=O` it was 0% (active); in that of `CCc1ccc(C2c3c(-c4cc(C)ccc4O)n[nH]c3C(=O)N2Cc2cccnc2)cc1` (stereo unspecified), 74%; in that of `O=C(Nc1ccccc1)Nc1nnc(SCC(=O)N2CCCCC2)s1`, 131%. In the case of `COc1ccc(OC)c2sc(N3CCN(C(=O)C4CC4)CC3)nc12` it was -6% (active); in that of `COc1ccc(-c2noc(Cn3c(=O)c4ccccc4n(CC(=O)Nc4cccc(OC)c4)c3=O)n2)cc1`, 82%. `Cc1cc(NC(=O)C(C)(C)Oc2ccc(Cl)cc2)cc(-c2nc3ncccc3o2)c1O`: the survival is 92%. In the case of `CCC(=O)N1CCc2cc(S(=O)(=O)NC(CC(C)C)C(=O)Nc3ccc(CC)cc3)ccc21` (stereo unspecified), the survival is 84%.

As for `O=C(CSc1nc2ccccc2c(=O)n1-c1ccccc1)N1CCOCC1`, the survival was 104%. On to `COc1ccc(-c2nc3cc(N=Cc4ccccc4O)ccc3o2)cc1`, for which the survival was 111%. In the case of `CCOC(=O)C1CCN(S(=O)(=O)c2cc(-c3onc(C)c3C)ccc2C)CC1` it was 81%; in that of `Brc1cccc(-c2nnn3c2nc(N2CCCCC2)c2ccccc23)c1`, 76%; in that of `Cc1nc2c(C(=O)NCCc3ccc(Cl)cc3)cnn2c(C)c1Cc1c(F)cccc1Cl`, 59%. The value for `COc1cc(SC)ccc1C(=O)N1CCn2c3c(c4cc(C)ccc42)CCCC31` (stereo unspecified) was 85%; that for `CC(C)(C)OC(=O)N1CCC(c2c(C(=O)N3CCN(C(=O)c4ccco4)CC3)cnn2-c2cccc(Cl)c2)CC1` was 95%. The value for `Cc1nc(N2CCCC2)c2c(C(=O)Nc3cccc(Cl)c3)c(C)oc2n1` was -3% (active); that for `Cc1ccc2c(c1)c1c3n2CCN(C(=O)c2cccc(C(F)(F)F)c2)C3CCC1` (stereo unspecified) was 5% (active).

On to `Cc1cc(=O)n(Cc2ccccc2)c2c1c(C)nn2-c1ccccc1`, for which the survival is 72%. In the case of `COc1cccc(CNC(=O)c2ccc3c(c2)N(Cc2ccc(F)cc2Cl)C(=O)c2ccccc2S3)c1` it was 19%; in that of `CCn1ccc2cc(S(=O)(=O)N3CCC(C(=O)NCc4ccc(OC(C)C)cc4)CC3)ccc21`, 69%; in that of `CCOC(=O)c1c(-c2ccc(C)cc2)csc1NC(=O)c1nc(SCC)ncc1Cl`, 78%. `CCCS(=O)(=O)Nc1cc2c(cc1NCc1ccccc1)n(C)c(=O)n2C`: the survival is 82%. Turning to `COc1ccc(OCc2nc3ccccc3n2C(C)c2ccccc2)cc1` (stereo unspecified), the survival was -2% (active). With `COCCCN1C(=O)c2[nH]nc(-c3ccccc3O)c2C1c1ccc(OC)cc1` (stereo unspecified), the survival is 85%.

As to `Cc1ccc(NC(=O)Cn2c(=O)ccc3cc(S(=O)(=O)N4CCC(C)CC4)ccc32)cc1Cl`, the survival was 88%.

For the compound `CCOc1cc(C(=O)N2CCC(c3ccncc3)CC2)cc(OCC)c1OCC`, the survival is -1% (active).

With `Cc1nn(CC(=O)Nc2ccc(C(C)C)cc2)c(=O)c2c(C)n(-c3ccc(Cl)cc3)nc12`, the survival was 90%. The value for `CN(C(=O)CCc1nc(-c2ccccc2F)no1)c1ccc(Cl)cc1` was 68%. The value for `COc1ccccc1NC(=O)C1=C(C)Nc2c(C(=O)Nc3cccc(C)c3)cnn2C1c1ccccc1Cl` (stereo unspecified) was -6% (active). The value for `CSc1ncc(C(=O)NCc2ccc(C)cc2)c(-c2ccccc2)n1` was -2% (active); that for `COC(=O)c1cc(NC(=O)[C@H](CCS(C)(=O)=O)N2Cc3ccccc3C2=O)cc(C(=O)OC)c1` was 87%; that for `CCOc1cc(-c2nc(-c3ccc(-c4ccc(C)cc4)nc3OC)no2)cc(OCC)c1OCC` was 56%. For `Fc1ccc(Nc2c3c(nc4ccccc24)CCC3)cc1`, the survival is 70%. The value for `O=c1c2ccccc2nc(N2CCN(c3cccc(Cl)c3)CC2)n1-c1ccccc1` was 81%; that for `Cc1cccc(S(=O)(=O)c2cn(Cc3ccccc3)c3cc(N4CCCCC4)c(F)cc3c2=O)c1` was 99%. On to `CCOc1cc(CNc2ccc(O)cc2)cc(Br)c1OCc1ccccc1`, for which the survival is -5% (active). In the case of `COc1ccc(S(=O)(=O)N(CCc2ccccc2)CC(=O)NCc2ccc(C)cc2)cc1` it was 67%. Consider `COc1ccc(CNC(=O)c2cc3sccc3n2CC(=O)c2ccccc2)cc1`, for which the survival was 110%.

In the case of `CCn1c2ccccc2c2cc(NC(=O)COc3cc(C)ccc3C)ccc21`, the survival is 18%. In the case of `CN1CCc2c(sc(NC(=O)CSc3ccccc3)c2-c2nc3ccccc3s2)C1` it was 80%; in that of `CCOC(=O)c1c(C(=O)CSc2ncc(-c3ccc(F)cc3)n2Cc2ccco2)sc2c1CCCC2`, 116%. The value for `Cc1cc(C(F)F)n2ncc(C(=O)NCc3ccccc3)c2n1` was 108%.

On to `O=C1CC(c2nc3ccccc3n2CCCOc2ccccc2)CN1c1ccc(F)cc1` (stereo unspecified), for which the survival was 107%.

Consider `COc1ccc(-c2cc(C(F)(F)F)nc(SCC(=O)NCc3ccc(Cl)cc3)n2)cc1`, for which the survival is 83%. Consider `Cc1ccc(C(=O)CSc2nc(-c3ccccc3)nc3c2CCCC3)cc1`, for which the survival was 55%.

Take `Cc1nc2ccn(Cc3cccs3)c(=O)c2cc1C(=O)NCc1ccc(Cl)cc1`: the survival was 22%. As to `CCc1ccc(NC(=O)Cc2c(C(=O)O)c(C)cn2C)cc1`, the survival was 76%. The value for `CCOC(=O)C1CCC(CN(Cc2ccc(Cl)cc2)S(=O)(=O)c2cccc(Cl)c2C)CC1` (stereo unspecified) was 82%. In the case of `O=C(Nc1nnc(C2CCCC2)s1)C1CC1` it was 105%; in that of `O=c1c(NCc2ccccc2Cl)nccn1-c1ccccc1`, -1% (active). As to `O=C(NCc1ccccc1Cl)c1ccc2oc(=O)n(Cc3ccccc3)c2c1`, the survival was 81%. On to `CSc1ccc(/C=C/c2nc3ccccc3n2S(=O)(=O)c2cccc(Cl)c2)cc1`, for which the survival was 66%. In the case of `COc1ccccc1CNC(=O)c1cnc2sc(N3CCOCC3)nn2c1=O` it was 153%; in that of `CCCS(=O)(=O)c1ncc(Cl)c(C(=O)N(Cc2ccccc2)Cc2ccco2)n1`, 44%. For the compound `COc1ccccc1NC(=O)C1=C(C)Nc2c(C(=O)Nc3cccc(C)c3)cnn2C1c1ccccc1C` (stereo unspecified), the survival is 69%. The value for `COc1ccccc1-c1c(C)nn2c(-c3ccccc3)cc(-c3ccccc3)nc12` was 77%. Turning to `CCOC(=O)c1ccccc1NC(=O)CSc1ncc(CO)n1Cc1ccc(C)cc1`, the survival was 90%.

For `Fc1ccc(N2CCN(c3ncnc4c3nc3n4CCCCC3)CC2)cc1`, the survival is 55%. As for `Cc1ccc2oc(=O)c3cc(C(=O)Nc4ccc(F)cc4F)sc3c2c1`, the survival is 80%.

For the compound `N#C/C(=C/C=C/c1ccco1)c1nc2ccccc2[nH]1`, the survival is 113%. With `COc1ccccc1CNC(=O)C(=O)NCC(c1ccco1)S(=O)(=O)c1cccs1` (stereo unspecified), the survival was 101%. For `O=C(CSc1nnc(NC(=O)Nc2ccccc2)s1)Nc1cccc(F)c1`, the survival was 75%. In the case of `COc1ccc(S(=O)(=O)n2nc(C)c(S(=O)(=O)N3CCCCCC3)c2C)cc1OC` it was 1% (active); in that of `Cc1ccc(-n2ncc3c(NC(C)c4ccccc4)ncnc32)cc1` (stereo unspecified), 73%; in that of `CC(=O)N1c2ccccc2CC1C(=O)N1CCN(c2ccccc2F)CC1` (stereo unspecified), 71%.

On to `COc1ccc(C2C(=O)N(C3CCCCC3)CC(=O)N2C2CCCCC2)cc1` (stereo unspecified), for which the survival is 76%.

For the compound `CCOc1ccccc1NC(=O)C(CC)n1c(C(=O)OC)cc2occc21` (stereo unspecified), the survival is 0% (active).

Regarding `CC(=O)N1CCc2c(sc3c2c(=O)n(-c2ccccc2C)c(=O)n3CC(=O)Nc2ccccc2)C1`, the survival was 69%. The value for `Cc1ccc(CSc2cn(CC(=O)N3CCCCC3)c3ccccc23)cc1` was 90%; that for `Cc1ccn2c(Nc3ccc(C(C)C)cc3)c(-c3cccs3)nc2c1` was 53%; that for `CC1CCN(c2ccc(-c3nc(-c4ccccc4)no3)cc2[N+](=O)[O-])CC1` was 112%. In the case of `CC(=O)Nc1ccc(NS(=O)(=O)c2c(C(=O)N3CCC(C)CC3)c(C)n(C)c2C)cc1` it was -3% (active). `O=C(CSc1n[nH]c(-c2ccc(F)cc2)n1)N1CCN(c2ccc(F)cc2)CC1`: the survival is -6% (active). Turning to `CCOc1ccc(-c2cn3c(n2)sc2cc(C(=O)NCCCN4CCCCCC4)ccc23)cc1`, the survival is -1% (active). In the case of `CCOC(=O)N1CCC(NC(=O)c2cnn(-c3ccc(F)cc3F)c2C2CCN(C(=O)OC(C)(C)C)CC2)CC1` it was 82%. The value for `O=C(Nc1ccc2nc3n(c(=O)c2c1)CCCCC3)C(=O)Nc1ccccc1F` was 69%; that for `CCOC(=O)CSc1nc2cc3c(cc2c(=O)n1CCCCCC(=O)NCc1ccc(OC)cc1)OCO3` was 71%. In the case of `COc1cccc(-c2nnc3sc(CN4CCCCC4)cn23)c1` it was 68%. For the compound `O=C(O)CC1=C(c2cccs2)CCC1=O`, the survival is 105%.
